Only some compounds are listed: those with a hit (about 0.92% of all), similar ones and a draw of the others.
APEX1 inh: blocks human APE1 abasic DNA cleavage | P27695 | recombinant APE1, TAMRA/BHQ-2 abasic DNA cleavage fluorescence | Potency, µM (highest dose often 65.8 µM), for inactives: at the top dose activity change, negative = inhibition, actives largely listed as inhibitors | 0.35% of 350,000 active;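 further: plate controls were vehicle for no effect and reference inhibitor for full effect; nearly all actives have a fitted effect of over 55% in size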
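Activity was derived from the fluorescence gain between first and third kinetic reads (60 s intervals, ex 525/em 598 nm) after 50 nM THF-abasic TAMRA/BHQ-2 duplex was added to 0.75 nM APE1 preincubated 15 min with compound.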
TDP1 inh: blocks human tyrosyl-DNA phosphodiesterase 1; Q9NUW8; Potency, µM (series often up to 130 µM), without a hit: at the top dose activity change, negative = inhibition, actives largely listed as inhibitors; recombinant TDP1, AlphaScreen DNA substrate cleavage; 0.28% of 350,000 active; AID 485290; further: nearly all actives have a fitted effect of over 40% in size
Target sequence (Q9NUW8 whole entry, looked up): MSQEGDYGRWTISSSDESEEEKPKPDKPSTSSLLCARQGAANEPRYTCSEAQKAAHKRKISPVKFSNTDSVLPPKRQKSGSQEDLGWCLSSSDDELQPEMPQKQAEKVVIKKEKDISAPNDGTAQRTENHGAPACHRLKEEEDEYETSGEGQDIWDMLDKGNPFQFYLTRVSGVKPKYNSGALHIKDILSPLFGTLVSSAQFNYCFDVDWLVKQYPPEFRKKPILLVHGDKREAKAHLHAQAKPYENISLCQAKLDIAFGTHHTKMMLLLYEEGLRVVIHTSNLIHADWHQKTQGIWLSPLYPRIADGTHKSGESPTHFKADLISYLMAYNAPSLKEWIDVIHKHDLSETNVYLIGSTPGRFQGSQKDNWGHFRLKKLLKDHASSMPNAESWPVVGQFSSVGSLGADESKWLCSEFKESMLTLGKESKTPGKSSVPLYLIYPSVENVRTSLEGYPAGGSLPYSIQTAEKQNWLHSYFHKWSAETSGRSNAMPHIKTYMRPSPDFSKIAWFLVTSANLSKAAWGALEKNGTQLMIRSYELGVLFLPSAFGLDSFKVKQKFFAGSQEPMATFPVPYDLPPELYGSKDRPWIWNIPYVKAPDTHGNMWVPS
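Enzyme-compound mixtures sat 15 min at room temperature, followed by a 5 min reaction with 15 nM final substrate and 10 min with AlphaScreen beads. Recombinant human Tdp1 was used at 1 nM final.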
BLM inh: blocks DNA unwinding by human BLM helicase | Potency, µM (top dose mostly 56.1 µM), inactives show at the top dose activity change, negative = inhibition, hits mostly inhibitors | P54132 | 0.2% of 350,000 active | AID 2528 | recombinant BLM DNA unwinding, fluorescence dequenching;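 further: plate controls were vehicle for no effect and no enzyme for full effect; nearly all actives have a fitted effect of over 35% in size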
RECQ1 helicase: RECQ1 (human) helicase inhibition; P46063; RECQ1 DNA unwinding, red fluorescence kinetic read; Potency, µM (series often up to 57.3 µM), inactives show top-dose activity, negative = inhibition, usual class: inhibitors; 0.54% of 240,000 active; AID 2549;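 further: plate controls were vehicle for no effect and no enzyme for full effect; nearly all actives have a fitted effect of over 30% in size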
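RECQ1T1 50 nM; forked duplex (20 bp + 30-nt ss tails) 200 nM, ATP 2 mM final; pH 8.0, 2 mM MgCl2, 2.5 ug/ml poly(dI-dC); 15 min compound preincubation; discontinuous kinetic read over 2 h at RT.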
FEN1 inhibitor: blocks human flap endonuclease 1; P39748; Recombinant FEN1 flap cleavage, fluorescence, 15 min; Potency, µM (doses to about 114 µM), for the others: at the highest dose activity change, negative = inhibition, actives largely listed as inhibitors; 0.35% of 390,000 active; further: nearly all actives have a fitted effect of over 65% in size
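Reaction started by adding substrate (50 nM final) to 10 nM enzyme after 15 min room-temperature compound preincubation. Reads at 0 and 15 min, with data normalized and fitted to a four-parameter Hill equation.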
Active calls of the source: *; ! = not active in a repeat; [ ] = another dose, or the depositor's remark. The call rests on the fitted dose curve; in most records, active means well fitted curve in the direction sought with a large enough effect; inconclusive means small, poorly fitted or top-dose-only effect, or another doubt; inactive means no such curve, though single readings can be large; an effect the other way counts as inactive or inconclusive. Unless noted, on the % scale 0 is the no-effect control and ±100 the full control effect; potency means the concentration at half of the fitted maximal effect.

For CC(NC(=O)COc1ccc([N+](=O)[O-])cc1)c1ccccc1 (configuration not stated) the results were APEX1 inh -3.6%, TDP1 inh 6.2%, BLM inh -0.8%, RECQ1 helicase inactive and FEN1 inhibitor 14.3%.
For COc1cc2c(NC3CCN(C)CC3)nc(N3CCCN(C)CC3)nc2cc1OCCCN(C)C the results were FEN1 inhibitor 22.4µM*.
`Cn1c(=O)oc2cc(S(=O)(=O)N3CCCC(C(=O)NCCc4ccc(Cl)cc4)C3)ccc21` (configuration not stated) gave TDP1 inh 9.0%, BLM inh -2.6% and FEN1 inhibitor 2.0%.
Cc1c(NC(=O)/C(C#N)=C/c2ccccc2)c(=O)n(-c2ccccc2)n1C was read as APEX1 inh 9.5%, TDP1 inh 4.6%, BLM inh -0.7%, RECQ1 helicase -8.5% and FEN1 inhibitor -3.2%.
`C=CC#CC[N+]1(CC#Cc2ccccc2)CCOCC1` gave APEX1 inh 1.8%, TDP1 inh 5.3%, BLM inh 72.3%, RECQ1 helicase -18.5% and FEN1 inhibitor 17.8µM*.
`O=C(O)c1ccc(NC(=O)C2CC=CCC2C(=O)O)cc1` (configuration not stated) gave APEX1 inh inconclusive, BLM inh 3.7%, RECQ1 helicase inactive and FEN1 inhibitor -1.3%.
COc1[nH]c(/N=C/c2ccccc2)c(C#N)c1C#N was read as APEX1 inh 17.1%, TDP1 inh 1.0%, BLM inh -1.2%, RECQ1 helicase -19.2% and FEN1 inhibitor 50.1µM*!.
Screening COc1cc(C2c3c([nH]c(=O)[nH]c3=O)Nc3ccc4ccccc4c32)ccc1O (configuration not stated) returned APEX1 inh 7.1%, TDP1 inh -9.2%, BLM inh -14.6%, RECQ1 helicase -25.6% and FEN1 inhibitor inconclusive.
`Cc1nc(NC2=NCN(CCCN3CCOCC3)CN2)nc2c(C)cccc12` gave APEX1 inh 6.3%, TDP1 inh 0.0%, BLM inh 134.0%, RECQ1 helicase 14.0% and FEN1 inhibitor 39.8µM*.
Screening CS(=O)(=O)C1=NSC2=NC(=O)/C(=C\c3cccn3-c3ccccc3Cl)C(=N)N21 returned APEX1 inh -8.2%, TDP1 inh 2.4%, BLM inh -28.6%, RECQ1 helicase 25.1µM* and FEN1 inhibitor inconclusive.
`CCCC(NC(=O)Cc1c(C)c2cc3c(C)c(C)oc3c(C)c2oc1=O)C(=O)N[C@@H](Cc1ccccc1)C(=O)O` (some centres not stated) gave APEX1 inh 21.2µM*, BLM inh -10.7% and FEN1 inhibitor -2.9%.
CC(C)COC(=O)COc1cc(Cl)c(Cl)cc1Cl was read as APEX1 inh 14.6%, TDP1 inh 50.1µM* and RECQ1 helicase 1.2%.
Nc1nc2c(s1)CCc1c-2cnn1-c1ccccc1 was read as APEX1 inh -9.4%, TDP1 inh 6.8%, BLM inh -0.1%, RECQ1 helicase inconclusive and FEN1 inhibitor 17.8µM*.
For Cc1ccccc1CNC(=O)C1CCCN(c2nnc(C)c3c(C)n(-c4ccccc4)nc23)C1 (configuration not stated) the results were APEX1 inh -13.1%, TDP1 inh 79.4µM*, BLM inh 0.2% and FEN1 inhibitor inconclusive.
For Cc1ccc(S(=O)(=O)N2CCCN(c3nc(-c4cccs4)nc4ccccc34)CC2)cc1 the results were FEN1 inhibitor 4.5%.
O=C(OC[C@H]1O[C@@H](OC(=O)c2cc(O)c(O)c(OC(=O)c3cc(O)c(O)c(O)c3)c2)[C@H](OC(=O)c2cc(O)c(O)c(OC(=O)c3cc(O)c(O)c(O)c3)c2)[C@@H](OC(=O)c2cc(O)c(O)c(OC(=O)c3cc(O)c(O)c(O)c3)c2)[C@@H]1OC(=O)c1cc(O)c(O)c(OC(=O)c2cc(O)c(O)c(O)c2)c1)c1cc(O)c(O)c(OC(=O)c2cc(O)c(O)c(O)c2)c1 was read as APEX1 inh 0.0053µM* and FEN1 inhibitor -83.3%.
For Cc1ccc(NC(=O)CSc2nc(-c3ccco3)nc3cc(=O)[nH]n23)c(Cl)c1 the results were APEX1 inh -1.3%, TDP1 inh 50.1µM*, BLM inh -5.3% and FEN1 inhibitor -21.1%.
`COc1ccc(Cl)cc1NC(=O)NN1CCN(C)CC1` gave APEX1 inh 13.4µM*, TDP1 inh 14.1µM*, BLM inh -18.1% and FEN1 inhibitor -3.7%.
For O=C(O)C(Cc1ccccc1)N1C(=O)/C(=C/c2ccccc2)SC1=S (configuration not stated) the results were APEX1 inh -1.8%, TDP1 inh 0.0%, BLM inh -0.4%, RECQ1 helicase 8.8% and FEN1 inhibitor -2.9%.
COc1ccc2c(c1)c1c(c(=O)n(-c3ccc(C)cc3)c(=O)n1CC(=O)NCc1ccc(C)cc1)n2C was read as TDP1 inh 0.0%, BLM inh -1.5% and FEN1 inhibitor 5.5%.
Cc1cc(C)c2c(n1)sc1c(O)cc(=O)[nH]c12 was read as APEX1 inh inconclusive, TDP1 inh 22.4µM*, BLM inh inconclusive, RECQ1 helicase -4.4% and FEN1 inhibitor inconclusive.
`CCN(CCO)c1ncnc2c1sc1nc(C(C)C)c3c(c12)CC(C)(C)OC3` gave APEX1 inh 2.6%, TDP1 inh -2.0%, BLM inh -1.1%, RECQ1 helicase -9.7% and FEN1 inhibitor 1.6%.
CCOc1cccc(/C=C/c2ccc3cccc(O)c3n2)c1OC was read as APEX1 inh -15.8%, BLM inh -10.5% and FEN1 inhibitor -2.5%.
Screening O=C(NC1CCS(=O)(=O)C1)c1cccs1 (configuration not stated) returned APEX1 inh -3.5%, TDP1 inh -8.3%, BLM inh -1.1% and FEN1 inhibitor -5.3%.
Clc1ccc(CN2CCC(CNc3ncnc4onc(-c5ccc(Cl)cc5)c34)CC2)cc1 was read as TDP1 inh -1.3%, BLM inh -2.3% and FEN1 inhibitor -19.0%.
`Cc1cc2c(n1-c1ccc(C(=O)O)cc1)CCCCC2` gave APEX1 inh 5.97µM* and BLM inh -0.7%.
CCOc1ccc(NC(=O)Cn2sc3nc(C)cc(C)c3c2=O)cc1 was read as APEX1 inh 2.0%, TDP1 inh 0.0%, BLM inh -1.3%, RECQ1 helicase -5.6% and FEN1 inhibitor 89.1µM*.
For Cc1cccc(S(=O)(=O)NC2CCN(C#N)C2)c1 (configuration not stated) the results were TDP1 inh 0.0%.
Screening O=C(C[n+]1ccccc1Cl)c1ccc(O)c(O)c1 returned FEN1 inhibitor -1.5%.
`CCC(=O)C(C(=O)OC)[C@H](CCc1ccccc1)NC(=O)OC` (some centres not stated) gave APEX1 inh 26.3%, TDP1 inh 11.2%, BLM inh 0.3% and RECQ1 helicase inconclusive.
`O=C(O)c1cccc(-n2sc3ccccc3c2=O)c1` gave APEX1 inh -6.9%, TDP1 inh -0.2% and FEN1 inhibitor 20µM*.
[C-]#[N+][C@H](O[C@@H]1O[C@H](CO)[C@@H](O)[C@H](O)[C@H]1O)c1ccccc1 was read as FEN1 inhibitor 2.7%.

Screens as filed in PubChem.
